# Laboratory results: PubChem BioAssay (NCI)
# Several values for one entry are separate records, joined by “and”; a condition that tells them apart may be missing. Identical values can stand only once. Compounds without any hit were thinned out: in the full panel of roughly 79,000, 15% have a hit. More than one record can exist for a structure, and the calls need not agree. Activity calls are given as the source filed them. No stated cut-off is given here; in the data, active means growth inhibition above about 70%; inactive means the rest.
# Assays:
# [1] = NCI Yeast Anticancer Drug Screen. Data for the rad50 strain (AID 155);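 further: 0% = growth of vehicle-only cultures of the same strain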; settings: S. cerevisiae rad50 strain growth inhibition, stronger effect = higher value
# In short: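 Cells are treated with compound, grown, and their growth is then scored against vehicle-only cultures of the same repair-deficient yeast strain.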
# [2] = NCI Yeast Anticancer Drug Screen. Data for the mec2-1 strain (AID 157); settings: S. cerevisiae mec2-1 strain, stronger effect = higher value
# In short: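 Readout is yeast growth inhibition, normalised to vehicle-treated controls, in the mec2-1 strain exposed to compound.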
# [3] = NCI Yeast Anticancer Drug Screen. Data for the sgs1 mgt1 strain (AID 161);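 further: 0% = growth of cultures given vehicle only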; settings: S. cerevisiae sgs1 mgt1 strain, stronger effect = higher value
# In short: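 Growth of a repair-deficient yeast mutant was monitored after compound treatment and expressed as inhibition relative to vehicle-treated cultures.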
# [4] = NCI Yeast Anticancer Drug Screen. Data for the cln2 rad14 strain (AID 165);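 further: 0% = growth equal to vehicle treated cultures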; settings: S. cerevisiae cln2 rad14 strain, stronger effect = higher value
# In short: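 Relative to vehicle controls, growth inhibition of compound-treated cln2 rad14 yeast was recorded.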
# [5] = NCI Yeast Anticancer Drug Screen. Data for the bub3 strain (AID 167); settings: S. cerevisiae bub3 mutant strain, stronger effect = higher value
# In short: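 Part of a panel of yeast mutants defective in DNA damage repair or cell cycle regulation. Each strain is grown with compound, and inhibition is calculated relative to solvent-treated cultures.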
# [6] = NCI Yeast Anticancer Drug Screen. Data for the mlh1 rad18 strain (AID 175); settings: S. cerevisiae mlh1 rad18 strain growth inhibition, stronger effect = higher value
# In short: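 Test agents were incubated with a yeast strain of defined genotype (DNA damage repair defect). Inhibition of growth was derived by comparison with vehicle-exposed cultures.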
# [7] = at 5.0 µM (retest, dose inferred, filed as 0.5)
# [8] = at 50.0 µM (retest, dose inferred, filed as 5.0)
Compound,"growth inhibition [1, 7]","growth inhibition [1, 8]",growth inhibition ([1]; at 50.0 µM),"growth inhibition [2, 7]","growth inhibition [2, 8]",growth inhibition ([2]; at 50.0 µM),"growth inhibition [3, 7]","growth inhibition [3, 8]",growth inhibition ([3]; at 50.0 µM),"growth inhibition [4, 7]","growth inhibition [4, 8]",growth inhibition ([4]; at 50.0 µM),"growth inhibition [5, 7]","growth inhibition [5, 8]",growth inhibition ([5]; at 50.0 µM),"growth inhibition [6, 7]","growth inhibition [6, 8]",growth inhibition ([6]; at 50.0 µM)
COC1/C=C/OC2(C)Oc3c(C)c(O)c4c(c3C2=O)C(=O)C=C(NC(=O)/C(C)=C\C=C\C(C)C2OC(C)(C)OC(C2C)C(C)C(OC(C)=O)C1C)C4=O (centres undefined),2% (inactive),89% (active),51.9% (inactive),30% (inactive),79% (active),57.3% (inactive),-3% (inactive),73% (active),60.8% (inactive),1% (inactive),89% (active),57% (inactive),2% (inactive),74% (active),45.8% (inactive),3% (inactive),92% (active),60.8% (inactive)
Cc1ncc(C[n+]2cccc(CCO)c2C)c(N)n1,4% (inactive) and 16% (inactive),31% (inactive) and 48% (inactive),55.7% (inactive) and 46.5% (inactive),19% (inactive) and 11% (inactive),60% (inactive) and 49% (inactive),40.5% (inactive) and 38% (inactive),-15% (inactive) and 10% (inactive),62% (inactive) and 68% (inactive),87.5% (active) and 64% (inactive),1% (inactive) and 9% (inactive),24% (inactive) and 18% (inactive),58.1% (inactive) and 24.5% (inactive),-4% (inactive) and 5% (inactive),14% (inactive) and 36% (inactive),8.65% (inactive) and 29.9% (inactive),10% (inactive) and 15% (inactive),63% (inactive) and 48% (inactive),72% (active) and 71.2% (active)
CC(=O)c1ccc2ccc3ccc(O)cc3c2c1,1% (inactive),97% (active),88.5% (active),11% (inactive),97% (active),80.5% (active),2% (inactive),96% (active),82.2% (active),-5% (inactive),97% (active),72.8% (active),-27% (inactive),98% (active),90.2% (active),6% (inactive),97% (active),89.2% (active)
O=[N+]([O-])C(/C=C(\Cl)[N+](=O)[O-])=C(Nc1ccccc1)Nc1ccccc1,-23% (inactive),98% (active),86.8% (active),-7% (inactive),99% (active),88.2% (active),-16% (inactive),98% (active),86.8% (active),1% (inactive),98% (active),82.8% (active),-33% (inactive),99% (active),85.8% (active),27% (inactive),99% (active),80.3% (active)
CCCCN(CCCC)C(Cl)=Nc1ccccc1,35% (inactive),32% (inactive),80.9% (active),29% (inactive),24% (inactive),87.1% (active),31% (inactive),30% (inactive),88.2% (active),17% (inactive),19% (inactive),81% (active),33% (inactive),38% (inactive),82.4% (active),39% (inactive),57% (inactive),77.4% (active)
O=c1ccn(C2CC(O)C(COC(c3ccccc3)(c3ccccc3)c3ccccc3)O2)c(=O)[nH]1 (centres undefined),1% (inactive) and 22% (inactive),99% (active),49.5% (inactive) and 40.2% (inactive),6% (inactive) and 7% (inactive),100% (active) and 99% (active),98% (active) and 53% (inactive),-1% (inactive),100% (active) and 54% (inactive),42.5% (inactive) and 52.7% (inactive),8% (inactive) and 5% (inactive),99% (active),97.7% (active) and 56% (inactive),7% (inactive) and 1% (inactive),99% (active) and 98% (active),99.5% (active) and 16.2% (inactive),13% (inactive),99% (active) and 98% (active),41.9% (inactive) and 51.7% (inactive)
COc1ccc(/C=C2\C=Nc3ccccc32)cc1,12% (inactive),-10% (inactive),12.7% (inactive),-3% (inactive),10% (inactive),-5.7% (inactive),0% (inactive),-3% (inactive),17.9% (inactive),28% (inactive),25% (inactive),10.4% (inactive),18% (inactive),30% (inactive),33.7% (inactive),12% (inactive),11% (inactive),4.55% (inactive)
COc1ccc(/C=C2\CCCC(CN(C)C)C2=O)cc1 (centres undefined),-1% (inactive),8% (inactive),65.4% (inactive),-20% (inactive),13% (inactive),78.8% (active),-31% (inactive),-3% (inactive),86.2% (active),-32% (inactive),9% (inactive),57.4% (inactive),-48% (inactive),23% (inactive),81.8% (active),-22% (inactive),5% (inactive),84.7% (active)
